# “And” between values parts separate entries of the source, which are not always exact repeats. Identical values can stand only once. Counter-ions that a name gives are not always drawn.
# Legend:
# Assay in all cases: cell viability relative to vehicle control; higher = less cytotoxic
# Conditions in all cases: 10 µM
# K562 = test system: K562
# Outline: (§1)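 Four leukaemia lines, as CRISPR-edited mutant clones and isogenic wild-type clones, were tested against Selleck bioactive, kinase and epigenetic probe libraries after removal of identity-inconsistent compounds. Cells were exposed to a single 10 µM dose for 48 h, and CellTiter-Glo luminescence was then read. Viability was calculated relative to the on-plate vehicle control.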
# MARIMO = test system: MARIMO
# Outline: as §1
# MOLM14 = test system: MOLM14
# Outline: as §1
# OCI-AML2 = test system: OCI-AML2
# Outline: as §1
SMILES,cell viability (K562; SRSF2 genotype: SRSF2 P95H/wt),cell viability (K562; SRSF2 genotype: SRSF2 wt/wt) [%],cell viability (MARIMO; SRSF2 genotype: SRSF2 P95H/wt) [%],cell viability (MARIMO; SRSF2 genotype: SRSF2 wt/wt) [%],cell viability (MOLM14; SRSF2 genotype: SRSF2 P95H/wt) [%],cell viability (MOLM14; SRSF2 genotype: SRSF2 wt/wt) [%],cell viability (OCI-AML2; SRSF2 genotype: P95H/wt) [%],cell viability (OCI-AML2; SRSF2 genotype: wt/wt) [%]
CC(C)(C)c1cc(C=C(C#N)C#N)cc(Br)c1O,84.3% and 86.2%,78,94.2,99.3,93.5,100,80.5,89.6
CC(C)=CCCC(C)(O)C1CCC2(C)C1C(O)CC1C3(C)CCC(O)C(C)(C)C3C(OC3OC(CO)C(O)C(O)C3O)CC12C [(20R)-Ginsenoside Rh1],101% and 98.6%,103,111,98.8,115,107,107,108
CN(C)C1C(=O)C(C(N)=O)=C(O)C2(O)C(=O)C3=C(O)c4c(O)cccc4C(C)(O)C3CC12 (stereo not drawn) [Tetracycline hydrochloride],84.5% and 91.2%,90.4,90.7,96.3,102,98.3,89.3,95.9
CC1=C[C@@H]2C(=O)[C@]3(C=C(C)[C@H](O)[C@@]3(O)[C@@H]1O)[C@H](C)C[C@@H]1[C@H]2C1(C)C [20-Deoxyingenol],79.4% and 65.6%,65.1,76.2,100,39.8,14.8,18.2,52
C[C@]12C=CC(=O)C=C1CC[C@@H]1[C@@H]2CC[C@@]2(C)[C@H]1CC[C@]2(C)O [Methandrostenolone],102% and 107%,102,103,105,103,110,115,104
CCNc1nc(Cl)nc(NC(C)C)n1 [Atrazine],97.5% and 94.1%,98.2,90.6,102,93.9,97,99.1,104
O=c1cccc2n1C[C@@H]1CNC[C@H]2C1 [Cytisine],107% and 100%,92.9,93.3,107,97.7,102,94.3,104
Cc1cc(C(=O)CN2CCCC2)c(C)n1-c1ccc(F)cc1,93.7% and 94%,89.1,80.6,98.2,83.7,94.7,88.4,85.8
CCC(=O)O[C@H]1CC[C@H]2[C@@H]3CC[C@H]4CC(=O)[C@H](C)C[C@]4(C)[C@H]3CC[C@]12C [Drostanolone Propionate],85.6% and 88.6%,79.2,72.7,44.8,77.4,83.8,63.7,57.3
C=C[C@@]12CN(C)[C@H]3C[C@]14C(=Nc1ccccc14)[C@@H]1C[C@@H]2[C@@H]3CO1 [Koumine],99.2% and 99.1%,98.6,102,102,104,96.2,101,101
C[C@@H]1CCC=C2C(=O)C[C@H]3OOC(C)(C)[C@H]3[C@]21C [Nardosinone],85.3% and 82.5%,83.5,84.7,92.8,89.8,91.4,92.9,102
CCN1C[C@]2(COC)CC[C@H](OC)[C@]34C1[C@H](C[C@H]23)[C@@]1(O)C[C@H](OC)[C@H]2C[C@@H]4[C@@H]1[C@H]2O [Talatisamine],110% and 104%,108,104,108,105,106,101,107
CC(=O)O[C@H]1C[C@H](O[C@H]2[C@@H](O)C[C@H](O[C@H]3[C@@H](O)C[C@H](O[C@H]4CC[C@@]5(C)[C@H](CC[C@@H]6[C@@H]5C[C@@H](O)[C@]5(C)[C@@H](C7=CC(=O)OC7)CC[C@]65O)C4)O[C@@H]3C)O[C@@H]2C)O[C@H](C)[C@H]1O[C@@H]1O[C@H](CO)[C@@H](O)[C@H](O)[C@H]1O [Lanatoside C],10.1% and 11.2%,12.5,14.9,5.1,4.2,0.9,0.9,3.5
O=c1[nH]c2ccccc2n1C1CCN(Cc2ccc(-c3[nH]c4cc5ncnc5cc4nc3-c3ccccc3)cc2)CC1,56.9% and 65.9%,61.7,66.5,76.2,53.6,43.6,48.8,47.9
Nc1ncnc2c1ccn2[C@@H]1O[C@H]([C@H](O)c2ccccc2)[C@@H](O)[C@H]1O,89.1% and 85%,79.6,83.5,95.3,77.1,89.3,79,88
COc1ccc(C[C@H]2NC[C@H](O)[C@H]2OC(C)=O)cc1 [Anisomycin],4.09% and 9.55%,7.54,13.6,6.74,0.46,0.44,3.57,10.5
CCC1(c2cccc(O)c2)CCCCN(C)C1 (stereo not drawn) [Meptazinol HCl],96.2% and 101%,100,91,93.7,103,98.1,96.4,92.4
CN1[C@@H]2CC[C@H]1C[C@@H](OC(=O)C(CO)c1ccccc1)C2 (stereo partly drawn) [Atropine sulfate],105% and 99.4%,100,105,112,110,107,94,97.8
CC(=O)OCC1=C(C(=O)O)N2C(=O)C(N)C2SC1 (stereo not drawn) [7-Aminocephalosporanic acid],107% and 103%,102,101,108,111,107,109,110
CC[C@H]1[C@@H]2C[C@H]3[C@@H]4N(C)c5ccccc5[C@]45C[C@@H]([C@@H]2[C@H]5O)N3[C@@H]1O [Ajmaline],95.7% and 94%,98.5,90.6,96.2,94.6,98.4,93.9,97.9
CC(=O)OC12COC1CC(O)C1(C)C(=O)C(O)C3=C(C)C(O)CC(O)(C(OC(=O)c4ccccc4)C21)C3(C)C (stereo not drawn) [10-DAB (10-Deacetylbaccatin)],103% and 110%,103,109,108,111,105,105,98.3

SMILES,cell viability (K562; SRSF2 genotype: SRSF2 P95H/wt),cell viability (K562; SRSF2 genotype: SRSF2 wt/wt) [%],cell viability (MARIMO; SRSF2 genotype: SRSF2 P95H/wt) [%],cell viability (MARIMO; SRSF2 genotype: SRSF2 wt/wt) [%],cell viability (MOLM14; SRSF2 genotype: SRSF2 P95H/wt) [%],cell viability (MOLM14; SRSF2 genotype: SRSF2 wt/wt) [%],cell viability (OCI-AML2; SRSF2 genotype: P95H/wt) [%],cell viability (OCI-AML2; SRSF2 genotype: wt/wt) [%]
CC[N+](C)(CC)CCOC(=O)C(O)(c1ccccc1)c1ccccc1 [Methylbenactyzine Bromide],95.9% and 96.8%,100,97.7,104,96.1,102,97.7,91
CCC1=C[C@H]2CN3CCc4c([nH]c5ccccc45)[C@](C(=O)OC)(C2)[C@H]13 [Catharanthine],92.4% and 94%,95.2,81,86.6,87.8,95.5,92,96.2
C[C@]12CCC(=O)C[C@@H]1CC[C@@H]1[C@@H]2CC[C@]2(C)[C@@H](O)CC[C@@H]12 [Dihydrotestosterone (DHT)],97% and 97.8%,97.7,95.3,109,93.9,102,96.5,101
CCO[C@H]1O[C@@H]2O[C@@]3(C)CC[C@H]4[C@H](C)CC[C@@H]([C@H]1C)[C@@]24OO3 [Arteether],68.2% and 63.3%,69,62.3,64.4,69.8,45.7,55.5,52.5
CC(C)OC(=O)[C@H](C)N[P@](=O)(CO[C@H](C)Cn1cnc2c(N)ncnc21)Oc1ccccc1 [Tenofovir Alafenamide (GS-7340)],100% and 106%,97.3,93.8,91.2,87,90.6,31.5,53.6
CCN(CC)C(=O)c1ccc(C2=CC3(CCNCC3)Oc3cccc(O)c32)cc1,93.6% and 101%,92.9,88.9,98.2,97.5,93.4,97.3,89
CN1C2CC(OC(=O)C(CO)c3ccccc3)CC1C(O)C2 (stereo not drawn) [Raceanisodamine],107% and 103%,107,99,111,100,107,99.6,104
O=C(/C=C/c1ccccc1)OC[C@H]1O[C@@H](O[C@@H]2OC=C[C@H]3[C@H](O)[C@@H]4O[C@]4(CO)[C@@H]23)[C@H](O)[C@@H](O)[C@@H]1O [Picroside I],99.3% and 101%,105,98.8,98.7,101,103,104,100
C=C[C@H]1CN2CC[C@H]1C[C@H]2[C@H](O)c1ccnc2ccccc12 [Cinchonidine],87.9% and 96.3%,94.8,94.6,97.5,85.7,97.8,95.2,92.1
CCN1CC2(OC(=O)c3ccccc3NC(C)=O)CCC(OC)C34C1C(CC23)C1(O)CC(OC)C2CC4C1(O)C2OC (stereo not drawn) [Lappaconite Hydrobromide],102% and 86.3%,88.2,86.7,96.2,89.6,96.4,97.3,87.2
O=C(O)CCCCCCCCCO [10-Hydroxydecanoic acid],99.2% and 97.8%,100,97.8,101,97.9,99.3,99.4,92.7
CC(C)N(CCNC(=O)CN1CCCC1=O)C(C)C [Pramiracetam],96.6% and 106%,104,98.4,111,107,102,98.1,105
CN1[C@@H]2CC[C@H]1C[C@@H](OC(=O)[C@H](CO)c1ccccc1)C2 [Hyoscyamine (Daturine)],104% and 93.5%,91.9,104,107,99.2,102,95.4,113
C#C[C@]1(O)C=C[C@H]2[C@@H]3CCC4=CC(=O)CC[C@@H]4[C@H]3CC[C@@]21CC [Gestodene],94.9% and 97.5%,95.4,90.9,97.2,94.2,97.1,99,94.8
O=c1ccc2cc3ccoc3c(O)c2o1 [Xanthotoxol],91.6% and 88.5%,87.1,84.3,95.3,92.8,92.2,96.5,93.3
CN1C(=O)COc2c(C(=O)NC3CN4CCC3CC4)cc(Cl)cc21 (stereo not drawn) [Azasetron HCl],96.6% and 91.5%,94.9,92.8,98.7,90.5,97.3,95.9,94.7
C=CC[C@]1(O)CC[C@H]2[C@@H]3CCC4=CC(=O)CCC4=C3C=C[C@@]21C [Altrenogest],92.6% and 98.1%,97.5,99.9,102,99.8,107,109,96.9
NC(=O)CN1CCCC1=O [Piracetam],96.1% and 103%,98.7,102,102,99.6,105,103,112
CC(=O)Nc1ccc(OC[C@](C)(O)C(=O)Nc2ccc([N+](=O)[O-])c(C(F)(F)F)c2)cc1 [Andarine (GTX-007)],103% and 99%,107,98.4,105,106,105,97.1,95.8
C=C[C@]12CN(C)[C@@H]3[C@H]4CO[C@H](C[C@H]41)[C@]1(C(=O)Nc4ccccc41)[C@@H]32 [Gelsemine],91.8% and 88.5%,87.9,87.9,97.5,96,90,90.1,90

# Source: the supplement of paper PMC10981050
